Results filed as inconclusive are left out. Active and inactive are the calls of the source. Rule for the calls, unless noted: active = hit-call score of the fitted dose curve at least 0.9, where 1 is the maximum; inconclusive = response in the unintended direction; inactive = score below 0.9.
Legend:
[1] = biological target: Cellular tumor antigen p53 (Homo sapiens) (UniProt P04637); test: TOX21_p53_BLA_p3_ratio: Tox21 HCT-116 p53 Agonism Beta-lactamase Assay, Ratio, Phase 3 (AID 2283596)
In short: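 HCT116 p53-bla cells (4000/well) given compound in DMSO (217-fold dilution) after 5 h, incubated 16 h at 37C. CCF4-AM substrate 2 h at room temperature; 460/530 nm emission ratio, gain fitted against DMSO.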

[2] = TOX21_p53_BLA_p4_viability: Viability Assessment in the Tox21 HCT-116 p53 Agonism Beta-lactamase Assay, Phase 4 (AID 2283597);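 note: hits lower the luminescence signal meaning cytotoxicity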
In short: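 HCT-116 p53-bla cells, 4000/well, dosed after 5 h attachment and incubated 16 h at 37 °C, 5% CO2. Viability from CellTiter-Glo ATP luminescence after 30 min at room temperature, taken after the beta-lactamase read; loss of signal indicates cytotoxicity.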

[3] = TOX21_p53_BLA_p5_viability: Viability Assessment in the Tox21 HCT-116 p53 Agonism Beta-lactamase Assay, Phase 5 (AID 2283600)
In short: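 HCT-116 p53 beta-lactamase reporter cells, 4000/well, were exposed to compound (pin transfer, 217-fold dilution) for 16 hours at 37C. Cellular ATP was read by CellTiter-Glo luminescence after 30 min at room temperature.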

[4] = biological target: Cellular tumor antigen p53 (Homo sapiens) (UniProt P04637); test: TOX21_p53_BLA_p5_ratio: Tox21 HCT-116 p53 Agonism Beta-lactamase Assay, Ratio, Phase 5 (AID 2283599)
In short: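 HCT-116 p53-bla cells (4000/well) plated 5 h, dosed with compound (217-fold DMSO dilution) for 16 h at 37 C; CCF4-AM substrate 2 h at room temperature. Activity is the 460/530 nm emission ratio (405 nm excitation), fitted in gain-of-signal direction versus DMSO.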

[5] = biological target: Cellular tumor antigen p53 (Homo sapiens) (UniProt P04637); test: TOX21_p53_BLA_p4_ratio: Tox21 HCT-116 p53 Agonism Beta-lactamase Assay, Ratio, Phase 4 (AID 2283601)
In short: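 HCT-116 p53 beta-lactamase reporter cells (4000/well) preincubated 5 h, then compound (217-fold dilution of DMSO stock) for 16 h at 37C. CCF4-AM substrate added 2 h at room temperature; 460/530 nm emission ratio fitted upward versus DMSO.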

[6] = biological target: PGR (gene 5241) (UniProt P06401); test: TOX21_PR_BLA_Followup_Agonist_ratio: Tox21 HEK293 Progesterone Receptor (PR) Agonism Beta-lactamase Follow-Up Assay, Ratio (AID 2283933)
In short: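 PR-UAS-bla HEK293T cells (GAL4-UAS beta-lactamase reporter) in medium with 2% charcoal-stripped FBS received compounds after 6 hr at 37C, then incubated 16 hr. LiveBLAzer FRET substrate added, 2 hr room temperature; cleaved/uncleaved (ch2/ch1) ratio fitted upward versus DMSO.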

[7] = biological target: PGR (gene 5241) (UniProt P06401); test: TOX21_PR_BLA_Followup_Antagonist_ratio: Tox21 HEK293 Progesterone Receptor (PR) Antagonism Beta-lactamase Follow-Up Assay, Ratio (AID 2283934)
In short: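 PR-UAS-bla HEK293T cells in medium with 2% charcoal-stripped FBS were treated with compounds plus 1 nM (final) promegestone (R5020) for 16 hr at 37C. LiveBLAzer B/G FRET substrate was then added for 2 h at room temperature; signal is cleaved/uncleaved substrate ratio versus DMSO.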

[8] = TOX21_PR_BLA_Followup_Agonist_viability: Viability Assessment in the Tox21 HEK293 Progesterone Receptor (PR) Agonism Beta-lactamase Follow-Up Assay (AID 2283935);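 note: signal loss means lower viability so actives are cytotoxic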
In short: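 PR-UAS-bla HEK293T cells in 2% charcoal-stripped FBS medium, compound added after 6 hr plating, 16 hr at 37C/5% CO2. After bla FRET read, CellTiter-Glo added; luminescence read after 30 min at room temperature; signal loss marks cytotoxicity.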

[9] = TOX21_PR_BLA_Followup_Antagonist_viability: Viability Assessment in the Tox21 HEK293 Progesterone Receptor (PR) Antagonism Beta-lactamase Follow-Up Assay (AID 2283936);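 note: hits lower the luminescence signal meaning cytotoxicity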
In short: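 PR-UAS-bla HEK293T cells (3,000/well, 2% charcoal-stripped FBS) given compound plus R5020 agonist, 16 h at 37C. CellTiter-Glo added after bla read, 30 min at room temperature; luminescence loss indicates cytotoxicity.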

[10] = biological target: PGR (gene 5241) (UniProt P06401); test: TOX21_PR_LUC_Followup_Agonist: Tox21 HEK293 Progesterone Receptor (PR) Agonism Luciferase Follow-Up Assay (AID 2283937; active = hit-call score of the fitted dose curve at least 0.9, where 1 is the maximum; inactive = score below 0.9)
In short: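 HEK293-PR-A-luc cells, pre-cultured 5 days in medium with 10% charcoal-stripped FBS, were seeded at 3,000 cells/well, rested 5 h at 37C, then exposed to compounds 16 h at 37C; luciferase read by ONE-Glo luminescence after 30 min.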

[11] = biological target: PGR (gene 5241) (UniProt P06401); test: TOX21_PR_LUC_Followup_Antagonist: Tox21 HEK293 Progesterone Receptor (PR) Antagonism Luciferase Follow-Up Assay (AID 2283938);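 note: curve fitted upward as signal gain over DMSO baseline despite antagonist label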
In short: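 HEK293-PR-A-luc cells, 3,000/well, preincubated 5 h at 37C before compound addition in DMSO; 16 h compound exposure at 37C. ONE-Glo luciferase luminescence read after 30 min at room temperature, fitted relative to DMSO baseline.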

[12] = TOX21_PR_LUC_Followup_Antagonist_viability: Viability Assessment in the Tox21 HEK293 Progesterone Receptor (PR) Antagonism Luciferase Follow-Up Assay (AID 2283940)
In short: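 HEK293-PR-A-luc cells, precultured 5 days in assay medium with 10% charcoal-stripped FBS, were seeded at 3,000 cells/well, treated with compounds in DMSO for 16 h at 37C, and viability was read as cellular ATP by CellTiter-Glo luminescence.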

[13] = TOX21_PR_LUC_Followup_Agonist_viability: Viability Assessment in the Tox21 HEK293 Progesterone Receptor (PR) Agonism Luciferase Follow-Up Assay (AID 2283941);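 note: loss of signal means cytotoxicity so actives lower viability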
In short: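 HEK293-PR-A-luc cells, pre-cultured 5 days in 10% charcoal-stripped FBS, were seeded at 3,000 cells/well, rested 5 h at 37C, then given compound in DMSO for 16 h at 37C. Cellular ATP was read by CellTiter-Glo luminescence; signal loss indicates cytotoxicity.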

[14] = biological target: Thyroid hormone receptor alpha (Rattus norvegicus) + Thyroid hormone receptor beta (Rattus norvegicus) (UniProt P18113+P63059); test: TOX21_TR_LUC_GH3_Antagonist_Followup: Tox21 GH3 Thyroid Hormone Receptor Antagonism Luciferase Follow-Up Assay (AID 2283942)
In short: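 Antagonist mode: GH3 cells seeded 1,500/well, compounds at 15 concentrations (92 uM to 5nM final) plus T3 at 1.0 nM final, 24 h at 37C. Luciferase read with ONE-Glo after 30 min at room temperature.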

[15] = TOX21_TRB_BLA_Antagonist_Followup_viability: Viability Assessment in the Tox21 Thyroid Hormone Receptor beta Antagonism Beta-lactamase (BLA) Follow-Up Assay (AID 2283961)
In short: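 HEK293T cells with GAL4-human TRβ LBD and UAS-bla reporter, 3,000 cells/well in 2% charcoal-stripped FBS medium; 11-point concentrations in triplicate, 18 h at 37C. Viability from ATP by CellTiter-Glo luminescence, 30 min RT, same plates.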

[16] = biological target: Retinoic acid receptor RXR-alpha (Homo sapiens) (UniProt P19793); test: TOX21_TR_RXR_BLA_Antagonist_Followup_ratio: Tox21 Thyroid Hormone Receptor beta Retinoid X Receptor alpha (RXRa) Antagonism Beta-lactamase (BLA) Follow-Up Assay, Ratio (AID 2283972)
In short: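 RXRa-UAS-bla HEK293T cells, 2,500/well in phenol red-free DMEM with 2% charcoal-stripped FBS, 5 h attachment, then compounds (11 concentrations, triplicate) for 16 h at 37C; FRET-B/GCCF4-AM substrate 2 h RT; 460:530 nm ratio, loss of signal vs DMSO.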

[17] = TOX21_TR_RXR_BLA_Antagonist_Followup_viability: Viability Assessment in the Tox21 Thyroid Hormone Receptor beta Retinoid X Receptor alpha (RXRa) Antagonism Beta-lactamase (BLA) Follow-Up Assay (AID 2283979)
In short: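 RXRa-bla HEK293T cells (2,500/well, phenol red-free DMEM, 2% charcoal-stripped FBS) were attached 5 h, then exposed to compounds at 11 concentrations in triplicate for 16 h at 37C. Viability measured by CellTiter-Glo ATP luminescence, bidirectional fitting versus DMSO.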

Chain of Cellular tumor antigen p53 (Homo sapiens) (P04637 whole entry, looked up): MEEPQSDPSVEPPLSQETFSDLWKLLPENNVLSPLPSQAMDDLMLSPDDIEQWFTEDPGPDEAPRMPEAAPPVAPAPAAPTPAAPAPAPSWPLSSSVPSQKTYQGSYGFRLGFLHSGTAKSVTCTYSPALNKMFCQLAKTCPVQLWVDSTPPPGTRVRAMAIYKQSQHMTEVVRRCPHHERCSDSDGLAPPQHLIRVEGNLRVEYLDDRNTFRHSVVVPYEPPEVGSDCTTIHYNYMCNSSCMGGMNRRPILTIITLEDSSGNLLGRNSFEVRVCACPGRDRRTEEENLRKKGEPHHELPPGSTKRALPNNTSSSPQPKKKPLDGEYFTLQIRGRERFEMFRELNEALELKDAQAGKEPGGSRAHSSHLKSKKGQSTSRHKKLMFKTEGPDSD
Chain of PGR (gene 5241) (P06401 whole entry, looked up, the tested form may be a part): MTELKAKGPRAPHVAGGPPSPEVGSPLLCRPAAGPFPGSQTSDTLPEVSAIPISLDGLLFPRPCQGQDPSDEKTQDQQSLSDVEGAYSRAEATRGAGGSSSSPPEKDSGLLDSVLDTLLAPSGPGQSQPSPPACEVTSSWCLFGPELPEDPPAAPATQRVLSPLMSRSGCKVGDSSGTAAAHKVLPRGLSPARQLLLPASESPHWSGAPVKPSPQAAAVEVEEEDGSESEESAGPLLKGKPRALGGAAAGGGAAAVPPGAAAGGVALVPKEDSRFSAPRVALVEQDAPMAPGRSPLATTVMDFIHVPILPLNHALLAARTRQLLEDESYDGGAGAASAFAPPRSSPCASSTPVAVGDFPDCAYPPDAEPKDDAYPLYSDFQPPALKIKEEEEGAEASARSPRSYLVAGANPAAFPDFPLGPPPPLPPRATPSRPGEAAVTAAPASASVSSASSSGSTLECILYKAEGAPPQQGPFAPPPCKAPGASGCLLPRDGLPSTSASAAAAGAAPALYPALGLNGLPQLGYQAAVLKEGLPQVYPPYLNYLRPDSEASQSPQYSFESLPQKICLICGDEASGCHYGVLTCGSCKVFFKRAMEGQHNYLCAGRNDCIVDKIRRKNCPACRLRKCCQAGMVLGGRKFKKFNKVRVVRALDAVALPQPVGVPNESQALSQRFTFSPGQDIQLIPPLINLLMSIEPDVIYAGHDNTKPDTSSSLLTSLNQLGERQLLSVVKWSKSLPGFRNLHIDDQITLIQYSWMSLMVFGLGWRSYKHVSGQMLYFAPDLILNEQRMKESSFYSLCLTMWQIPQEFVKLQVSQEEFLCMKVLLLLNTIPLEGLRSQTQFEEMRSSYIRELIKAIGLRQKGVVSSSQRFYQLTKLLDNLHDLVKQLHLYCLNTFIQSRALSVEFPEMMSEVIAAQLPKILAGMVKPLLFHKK
Chain of Retinoic acid receptor RXR-alpha (Homo sapiens) (P19793 whole entry, looked up): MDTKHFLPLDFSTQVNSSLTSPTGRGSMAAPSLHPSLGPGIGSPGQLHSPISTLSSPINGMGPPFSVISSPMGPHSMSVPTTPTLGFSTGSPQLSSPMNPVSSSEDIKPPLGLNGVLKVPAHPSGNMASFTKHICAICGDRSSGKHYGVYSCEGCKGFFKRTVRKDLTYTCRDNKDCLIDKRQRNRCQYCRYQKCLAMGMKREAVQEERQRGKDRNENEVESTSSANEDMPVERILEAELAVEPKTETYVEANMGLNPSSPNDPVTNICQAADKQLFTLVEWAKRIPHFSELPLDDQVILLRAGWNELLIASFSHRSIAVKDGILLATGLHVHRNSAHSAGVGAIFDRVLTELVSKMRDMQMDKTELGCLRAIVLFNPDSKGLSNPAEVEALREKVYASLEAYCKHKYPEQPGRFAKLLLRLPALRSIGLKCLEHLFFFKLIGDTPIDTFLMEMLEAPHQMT

In the case of `COc1cc(Cl)ccc1Cl`, the outcome [1] is reported as “inactive”, the outcome [2] is reported as “inactive” and the outcome [3] is reported as “inactive”.
In the case of `O=C(O)[C@H]1/C(=C/CO)O[C@@H]2CC(=O)N21`, the outcome [1] is reported as “inactive”, the outcome [2] is reported as “inactive” and the outcome [4] is reported as “inactive”. The outcome [5] was “inactive”.
For `CO/N=C(\C(=O)N[C@@H]1C(=O)N2C(C(=O)O)=C(CSc3nc(C)c(CC(=O)O)s3)CS[C@H]12)c1csc(N)n1`, the outcome [1] was “inactive”, the outcome [2] was “inactive” and the outcome [4] was “inactive”. The outcome [3] was “inactive”.
With `CN1CCN(C2=Nc3cc(F)ccc3Cc3ccccc32)CC1` the outcome [6] was “inactive”, the outcome [7] was “inactive” and the outcome [8] was “inactive”. The outcome [9] was “inactive”, the outcome [10] was “inactive” and the outcome [11] was “inactive”. The outcome [12] was “inactive” and the outcome [13] was “inactive”.
With `OCC(F)(F)F` the outcome [1] was “inactive” and the outcome [3] was “inactive”.
For `CCOC(=O)c1ccc(OC(=O)CCCCCN=C(N)N)cc1`, the outcome [1] was “inactive” and the outcome [3] was “inactive”.
In the case of `CS(=O)(=O)NC(=O)CCC/C=C\C[C@H]1C(=O)C[C@@H](O)[C@@H]1/C=C/[C@H](O)COc1ccccc1`, the outcome [2] is reported as “inactive” and the outcome [4] is reported as “inactive”.
In the case of `CC(Oc1ccccc1)C(=O)N[C@@H]1C(=O)N2[C@@H]1SC(C)(C)[C@@H]2C(=O)O` (stereo not given in full), the outcome [1] is reported as “inactive”, the outcome [3] is reported as “inactive” and the outcome [5] is reported as “inactive”.
With `C/C(=C\C(=O)OCCCCCCCCC(=O)O)C[C@@H]1OC[C@H](C[C@@H]2O[C@H]2[C@@H](C)[C@H](C)O)[C@@H](O)[C@H]1O` the outcome [2] was “inactive”, the outcome [4] was “inactive” and the outcome [3] was “inactive”.
For `CC1OCCC1=O` (stereo not given), the outcome [1] was “inactive”, the outcome [3] was “inactive” and the outcome [5] was “inactive”.
For `O=C(O)c1cc(O)c2c(c1)[O][Bi][O]2`, the outcome [2] was “inactive”.
In the case of `O=C1C(CCS(=O)c2ccccc2)C(=O)N(c2ccccc2)N1c1ccccc1` (stereo not given), the outcome [1] is reported as “inactive” and the outcome [5] is reported as “inactive”.
In the case of `CN(C)CC/C=C1\c2ccccc2COc2ccccc21`, the outcome [1] is reported as “inactive” and the outcome [5] is reported as “inactive”.
For `Cc1ccc(C=O)cc1C`, the outcome [2] was “inactive”, the outcome [4] was “inactive” and the outcome [3] was “inactive”.
With `CCOc1cc(N)c(Cl)cc1C(=O)NCC1CN(Cc2ccc(F)cc2)CCO1` (stereo not given) the outcome [1] was “inactive”, the outcome [3] was “inactive” and the outcome [5] was “inactive”.
For `NNc1nnc(Cc2ccncc2)c2ccccc12`, the outcome [1] was “inactive”, the outcome [14] was “inactive” and the outcome [15] was “inactive”. The outcome [16] was “inactive” and the outcome [17] was “inactive”.
For `O=C(O)C=Cc1ccc(C=CC(=O)O)cc1`, the outcome [2] was “inactive”.
In the case of `CCc1c(C)[nH]c2c1C(=O)C(CN1CCOCC1)CC2` (stereo not given), the outcome [1] is reported as “inactive”, the outcome [4] is reported as “inactive” and the outcome [5] is reported as “inactive”.
In the case of `ClCCl`, the outcome [2] is reported as “inactive” and the outcome [4] is reported as “inactive”.
In the case of `CNc1c2c(nn1C)CCCC2`, the outcome [2] is reported as “inactive”, the outcome [4] is reported as “inactive” and the outcome [3] is reported as “inactive”.
With `O=C1OC(=O)c2cccc3cccc1c23` the outcome [1] was “inactive” and the outcome [5] was “inactive”.
For `CC[C@H]1OC(=O)C[C@@H](O)[C@H](C)[C@@H](O[C@@H]2O[C@H](C)[C@@H](O)[C@H](N(C)C)[C@H]2O)[C@@H](CCN2C[C@H](C)C[C@H](C)C2)C[C@@H](C)C(=O)/C=C/C(C)=C/[C@@H]1CO[C@@H]1O[C@H](C)[C@@H](O)[C@@H](OC)[C@H]1OC`, the outcome [1] was “inactive” and the outcome [3] was “inactive”.
For `Cc1nc2ccccc2s1`, the outcome [1] was “inactive” and the outcome [3] was “inactive”.
